Measurements published in PubChem BioAssay (NCI).
This is part of a sample that, as a whole, favours compounds with a hit. Of some 83,000 tested, about 20% had one in any assay.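 Treatment: one concentration, 48 hours, 96-well format. Scoring: percent growth, with anything below 10 considered active.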 Activity calls are given as the source filed them.

What was measured:
Experiment in all cases: NCI-60 one-dose screen, 48 h (100 = growth as untreated, 0 = no growth, -100 = all killed)
Conditions in all cases: 10 µM unless noted
[1] = system: HCT-15 colon
[2] = system: HT29 colon
[3] = system: SNB-75 CNS
[4] = system: SNB-19 CNS
[5] = system: U251 CNS
[6] = system: PC-3 prostate
[7] = system: SK-MEL-5 melanoma
[8] = system: LOX IMVI melanoma
[9] = system: SK-MEL-28 melanoma
[10] = system: SK-MEL-2 melanoma
[11] = system: EKVX NSCLC
[12] = system: SN12C renal
[13] = system: UO-31 renal
[14] = system: TK-10 renal
[15] = system: ACHN renal
[16] = system: CAKI-1 renal
[17] = system: A498 renal
[18] = system: CCRF-CEM leukemia
[19] = system: MOLT-4 leukemia
[20] = system: UACC-62 melanoma

Measured: growth

Fc1ccc2c(-c3cncn3CCc3ccccc3)c[nH]c2c1
inactive: [1] 95.7% | [2] 85.4% | [3] 47.7% | [4] 85.1% | [5] 91.9% | [6] 86.8% | [7] 90.2% | [8] 94.8% | [9] 98.8% | [10] 94.1% | [11] 79.4% | [12] 77% | [13] 68.1% | [14] 135% | [15] 96.7% | [16] 75.2% | [17] 64.1% | [18] 79.4% | [19] 91.2%

O=S(=O)(NCCCNc1nccc(-c2c(-c3cccc(F)c3)nc3sccn23)n1)c1cccc2ccccc12
inactive: [1] 18% | [3] 86.5% | [4] 69% | [5] 59.1% | [6] 41.2% | [7] 31.8% | [20] 24.3% | [8] 20.9% | [9] 77.5% | [10] 47.8% | [11] 56.1% | [12] 46.9% | [13] 20% | [14] 71.7% | [15] 34.7% | [18] 38.5% | [19] 29.3%
active: [2] 1.97%

Cc1cc2nc3c4cc([N+](=O)[O-])ccc4n(CCN(C)C)c3nc2cc1C
active: [1] -15.7% | [2] 4.93% | [3] -6.58% | [4] 8.53% | [5] 1.87% | [6] -0.344% | [7] -73.4% | [20] -58.7% | [8] -48.7% | [9] 2.33% | [10] -56.5% | [11] -3.49% | [12] 1.16% | [13] -41.9% | [14] -5.99% | [15] -13% | [18] 3.84% | [19] 1.36%

CC(C)=CCC[C@](C)(O)[C@H]1CC[C@]2(C)[C@@H]1CC[C@@H]1[C@@]3(C)C/C(=C/c4ccccc4)C(=O)C(C)(C)[C@@H]3CC[C@]12C
inactive: [1] 93.6% | [2] 99.9% | [3] 67.2% | [4] 88% | [5] 85.8% | [6] 79.6% | [7] 98.7% | [8] 93.4% | [9] 104% | [10] 98.3% | [11] 96.4% | [12] 91% | [13] 66.7% | [14] 63.8% | [15] 96.3% | [16] 53.7% | [17] 85.6% | [18] 87.8%

C=C(CBr)[C@@H]1CC[C@]2(COC(C)=O)CC[C@]3(C)[C@H](CC[C@@H]4[C@@]5(C)CCCNC(C)(C)[C@@H]5CC[C@]43C)[C@@H]12
inactive: [1] 24.8% | [2] 29.1% | [3] 79.8% | [4] 64.2% | [5] 37% | [6] 12.9% | [7] 19.9% | [8] 23.5% | [9] 60.7% | [10] 59.4% | [11] 46.9% | [12] 48% | [13] 29.6% | [14] 41.1% | [15] 39.5% | [16] 37.5% | [17] 49.4% | [18] 33.8% | [19] 10.9%

CN(C)CCn1c2ccc(Br)cc2c2nc3ccccc3nc21
active: [15] 9.3%
inactive: [1] 20.2% | [2] 16.9% | [3] 42.3% | [4] 31.6% | [5] 32.2% | [6] 34% | [7] 46.8% | [8] 14.8% | [9] 84.8% | [10] 41.8% | [11] 41.6% | [12] 26.5% | [13] 11% | [14] 62.4% | [16] 13.8% | [18] 28.4% | [19] 13.7%

COc1ccc(C/C(=C(\C)c2ccc(OCCN3CCCC3)cc2)c2ccc(OCCN3CCCC3)cc2)cc1
active: [2] -58.1% | [5] -39.7% | [7] -48.8% | [20] -55.6% | [8] -92.5% | [9] -86.9% | [18] 0.621% | [19] -17.5%
inactive: [1] 11.9% | [3] 83.2% | [4] 72.6% | [6] 50.9% | [10] 102% | [11] 81.3% | [12] 73.8% | [13] 53.4% | [14] 87.3% | [15] 54.1%

Cc1cc(C)c(S(=O)(=O)Oc2ccccc2[N+](=O)[O-])c(C)c1
inactive: [1] 15.8% | [4] 33.1% | [5] 29.7% | [6] 20.7% | [20] 24.5% | [8] 43.4% | [9] 50.6% | [11] 48.2% | [12] 35.6% | [13] 22.8% | [14] 33.9% | [15] 37.4% | [18] 20.6% | [19] 34.6%
active: [2] 3.94% | [3] -18.4% | [7] 6.18% | [10] 7.67%

COc1ccc2c(c1)oc1c(C)c3c(c(C)c12)C(=O)N(CCN1CCOCC1)C3=O
inactive: [1] 102% | [2] 99.3% | [3] 99.5% | [4] 97.5% | [5] 105% | [6] 82.8% | [7] 97.5% | [8] 96.4% | [9] 103% | [10] 124% | [11] 110% | [12] 93.2% | [13] 85.1% | [14] 115% | [15] 104% | [16] 88.1% | [17] 109% | [18] 77.4% | [19] 83.1%

C/C=C(\C)C(=O)NC1=CC[C@@]2(C)C(=CCC3C2CC[C@@]2(C)C3CC[C@@H]2C(C)N(C)C)C1=O (stereo partly drawn)
inactive: [3] 42.3% | [4] 83% | [5] 36.3% | [6] 26.2% | [10] 86.5% | [11] 32% | [12] 60.6% | [14] 58.1% | [15] 65.6% | [16] 63.6% | [17] 71.2% | [18] 15.3% | [19] 47%
active: [1] -32.5% | [2] -19.7% | [7] -34.7% | [8] -53.2% | [9] -66.5% | [13] 1.15%

COC(=O)C1=C(C(=O)ON)C2C=CC1(C(Cc1ccccc1)Nc1ccccc1)O2 (stereo not drawn)
inactive: [2] 37.9% | [3] 106% | [4] 106% | [5] 94.6% | [6] 100% | [7] 104% | [20] 89.9% | [8] 75.8% | [9] 65.4% | [10] 86.7% | [11] 91.9% | [12] 87.4% | [13] 16.9% | [19] 12.9%
active: [1] -53.8% | [14] -63.7% | [15] -99.7% | [18] -7.87%

O=C(c1nc2ccccc2[nH]1)C1C(c2ccc(Br)cc2)C2CC3CCCC[C@H]3N2[C@@]12C(=O)Nc1cc(Cl)ccc12 (stereo partly drawn)
active: [19] 6.93%
inactive: [1] 23.7% | [2] 27.9% | [3] 49.1% | [4] 49.8% | [5] 43.9% | [6] 28.4% | [7] 51% | [20] 58% | [8] 30% | [9] 62.4% | [10] 73.3% | [11] 37% | [12] 39.7% | [13] 20.6% | [14] 40.7% | [15] 29.9% | [18] 32%

N#CC(C#N)=Cc1cc2ccccc2nc1Oc1ccc(C(F)(F)F)cc1
active: [18] 0.288%
inactive: [1] 85.1% | [2] 100% | [3] 84.2% | [4] 93.2% | [5] 91.2% | [6] 51.5% | [7] 94.7% | [20] 78.4% | [8] 76.4% | [9] 104% | [10] 103% | [11] 84.1% | [12] 91.9% | [13] 43.8% | [14] 114% | [15] 88.7% | [19] 54.8%

OC(c1cccc(C(F)(F)F)c1)c1cnccc1NC1CCCCC1 (stereo not drawn)
inactive: [1] 81.3% | [2] 37.9% | [3] 72.1% | [4] 89.3% | [5] 76% | [6] 69.4% | [7] 69.6% | [8] 82.4% | [9] 98.4% | [10] 92.6% | [11] 77.6% | [12] 73.5% | [13] 52.2% | [14] 82.7% | [15] 87.2% | [16] 69.5% | [17] 77.4% | [18] 62% | [19] 71.6%

Cc1nn(-c2ccccc2)c(Oc2c(Cl)cccc2Cl)c1/C=N/N=c1\sc2ccccc2n1C
inactive: [1] 25.3% | [2] 33.7% | [3] 86.4% | [4] 49.7% | [5] 28.5% | [6] 44.1% | [7] 20.2% | [20] 36.2% | [8] 26% | [9] 64.1% | [10] 80% | [11] 77.9% | [12] 59.1% | [13] 57.5% | [14] 85.7% | [15] 43.7% | [18] 40.7% | [19] 18.6%

COc1cc(NC(C)CCCNC(=O)CCC(=O)NCCCNCCCCCCCCCCNCCCNC(=O)CCC(=O)NCCCC(C)Nc2cc(OC)cc3cccnc23)c2ncccc2c1 (stereo not drawn)
inactive: [1] 99.1% [8 µM] | [2] 73.6% [8 µM] | [3] 59.1% [8 µM] | [4] 60.5% [8 µM] | [6] 78.2% [8 µM] | [7] 91% [8 µM] | [20] 89.4% [8 µM] | [8] 51.1% [8 µM] | [9] 86.8% [8 µM] | [10] 93.4% [8 µM] | [11] 73.7% [8 µM] | [12] 41.3% [8 µM] | [13] 96.3% [8 µM] | [14] 100% [8 µM] | [15] 96.7% [8 µM] | [16] 97.3% [8 µM] | [18] 66.6% [8 µM] | [19] 76.8% [8 µM]
